Compounds without any hit were thinned out: in the full panel of roughly 83,000, 20% have a hit.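 Percent growth is the endpoint: 0 to 100 indicates growth inhibition (40 means 60% inhibition), 0 means no net growth, and negative values indicate cell death.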 Activity calls are given as the source filed them. How the source made its calls: active means growth percent below 10; inactive means the rest.
How the values were obtained:
Test in all cases: NCI-60 one-dose screen, 48 h (100 = growth as untreated, 0 = no growth, -100 = all killed)
Details in all cases: 10 µM unless noted
NCI-H23 lung = system: NCI-H23 lung
NCI-H226 lung = system: NCI-H226 lung
NCI-H322M lung = system: NCI-H322M lung
HOP-62 NSCLC = system: HOP-62 NSCLC
NCI-H460 lung = system: NCI-H460 lung
HOP-92 NSCLC = system: HOP-92 NSCLC
NCI-H522 lung = system: NCI-H522 lung
A549/ATCC NSCLC = system: A549/ATCC NSCLC
786-0 renal = system: 786-0 renal
COLO 205 colon = system: COLO 205 colon
DU-145 prostate = system: DU-145 prostate
K-562 leukemia = system: K-562 leukemia
MALME-3M melanoma = system: MALME-3M melanoma
MDA-MB-231 breast = system: MDA-MB-231 breast
RXF 393 renal = system: RXF 393 renal
SF-268 CNS = system: SF-268 CNS
SF-295 CNS = system: SF-295 CNS
SF-539 CNS = system: SF-539 CNS
UACC-257 melanoma = system: UACC-257 melanoma
M14 melanoma = system: M14 melanoma

Measured: growth

CCCCCCCC[C@@H]1N[C@@H](C(=O)OC)Cc2c1[nH]c1ccccc21
inactive: NCI-H23 lung 92.1% | NCI-H226 lung 92.5% | NCI-H322M lung 99.7% | HOP-62 NSCLC 103% | NCI-H460 lung 102% | HOP-92 NSCLC 89.5% | NCI-H522 lung 86.6% | A549/ATCC NSCLC 104% | 786-0 renal 96.2% | COLO 205 colon 113% | DU-145 prostate 106% | K-562 leukemia 88.4% | MALME-3M melanoma 83% | MDA-MB-231 breast 96.2% | RXF 393 renal 96.6% | SF-268 CNS 97.3% | SF-295 CNS 102% | SF-539 CNS 93.7% | UACC-257 melanoma 101% | M14 melanoma 102%

CCOC(=O)C/C(=N\Nc1cc(=O)[nH]c2ccc(Br)cc12)C(=O)OCC
inactive: NCI-H23 lung 91.2% | NCI-H226 lung 86.9% | NCI-H322M lung 92.9% | HOP-62 NSCLC 95.9% | NCI-H460 lung 101% | HOP-92 NSCLC 76.2% | NCI-H522 lung 95.2% | A549/ATCC NSCLC 106% | 786-0 renal 106% | COLO 205 colon 107% | DU-145 prostate 104% | K-562 leukemia 24.2% | MALME-3M melanoma 90.5% | MDA-MB-231 breast 102% | RXF 393 renal 104% | SF-268 CNS 100% | SF-295 CNS 102% | SF-539 CNS 99.8% | UACC-257 melanoma 111% | M14 melanoma 96.8%

NC(N)=NCCCCCNc1noc(Cc2c[nH]c3cc(Br)ccc23)n1
inactive: NCI-H23 lung 64% | NCI-H226 lung 63.2% | NCI-H322M lung 77.3% | HOP-62 NSCLC 58.3% | NCI-H460 lung 68% | HOP-92 NSCLC 16.2% | NCI-H522 lung 47.8% | A549/ATCC NSCLC 65.3% | 786-0 renal 91.7% | COLO 205 colon 64.7% | DU-145 prostate 92.8% | K-562 leukemia 86.4% | MALME-3M melanoma 47.8% | MDA-MB-231 breast 69.4% | RXF 393 renal 78.3% | SF-268 CNS 33.3% | SF-295 CNS 80.2% | SF-539 CNS 71.8% | UACC-257 melanoma 65.7% | M14 melanoma 73.6%

O=c1c2cccc3c(N4CCCC4)ccc(c32)c2nc3ccccc3n12
inactive: NCI-H23 lung 68.2% | NCI-H226 lung 55.3% | NCI-H322M lung 95.1% | HOP-62 NSCLC 66.1% | NCI-H460 lung 16.1% | HOP-92 NSCLC 40.7% | NCI-H522 lung 71.2% | A549/ATCC NSCLC 35.6% | 786-0 renal 88.3% | COLO 205 colon 63.6% | DU-145 prostate 78.1% | K-562 leukemia 76% | MALME-3M melanoma 70.4% | MDA-MB-231 breast 77.1% | RXF 393 renal 103% | SF-268 CNS 92% | SF-295 CNS 59.8% | SF-539 CNS 91.3% | UACC-257 melanoma 91.8% | M14 melanoma 91.5%

COCCn1cc(-c2csc(-c3cn(C)c4ccc(Br)cc34)n2)c2cccnc21
active: NCI-H522 lung -35.7% | K-562 leukemia -9.15%
inactive: NCI-H23 lung 76.1% | NCI-H226 lung 86.4% | NCI-H322M lung 74.2% | HOP-62 NSCLC 70.8% | NCI-H460 lung 26.8% | HOP-92 NSCLC 65.3% | A549/ATCC NSCLC 40.2% | 786-0 renal 19.8% | COLO 205 colon 46.6% | DU-145 prostate 62.5% | MALME-3M melanoma 96.6% | MDA-MB-231 breast 42.9% | RXF 393 renal 68.8% | SF-268 CNS 64.8% | SF-295 CNS 33.9% | SF-539 CNS 70.1% | UACC-257 melanoma 63.7% | M14 melanoma 42.9%

CCOC(=O)C1=C(N)Oc2c(sc3c(F)cccc23)C1c1ccc(O)cc1 (stereo not given)
inactive: NCI-H23 lung 30.8% | NCI-H226 lung 55.2% | NCI-H322M lung 67.5% | HOP-62 NSCLC 55.4% | NCI-H460 lung 30.4% | HOP-92 NSCLC 34.6% | NCI-H522 lung 26.9% | A549/ATCC NSCLC 40.5% | 786-0 renal 59.6% | COLO 205 colon 79.5% | DU-145 prostate 66.8% | K-562 leukemia 12.6% | MALME-3M melanoma 54.4% | MDA-MB-231 breast 36.9% | RXF 393 renal 46.1% | SF-268 CNS 37% | SF-295 CNS 56.3% | SF-539 CNS 42.5% | UACC-257 melanoma 49.8% | M14 melanoma 22.9%

COc1ccc(OC)c(-c2nc(SCC(=O)c3ccc(C#N)cc3)[nH]c(=O)c2C#N)c1
inactive: NCI-H23 lung 98.1% | NCI-H226 lung 101% | NCI-H322M lung 105% | HOP-62 NSCLC 99.7% | NCI-H460 lung 112% | HOP-92 NSCLC 99% | NCI-H522 lung 90.4% | A549/ATCC NSCLC 103% | 786-0 renal 101% | COLO 205 colon 86.9% | DU-145 prostate 99.6% | K-562 leukemia 111% | MALME-3M melanoma 97.8% | MDA-MB-231 breast 101% | RXF 393 renal 105% | SF-268 CNS 93.3% | SF-295 CNS 99.5% | SF-539 CNS 93.8% | UACC-257 melanoma 99.9% | M14 melanoma 91.7%

Source: PubChem BioAssay (NCI)
